Shown are actives, neighbours in structure and some others; about 4.7% of the full set was active somewhere.
D1 potentiator: Potentiators of Human D1 Dopamine Receptor: qHTS; D(1A) dopamine receptor (Homo sapiens), P21728; HEK293 TREx D1 cells, calcium flux, dopamine EC20 potentiation; potentiation, % at 10 µM; 360,000 tested, 0.036% active; in the data active = potentiation above about 30%
D1 agonist: Allosteric Agonists of the Human D1 Dopamine Receptor: qHTS | D(1A) dopamine receptor (Homo sapiens), P21728 | HEK293 T-REx D1 cells, calcium flux, agonist mode | activation, % at 2 µM | 360,000 tested, 1% active
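Agonism was scored from calcium flux recorded over 180 s (1 read/s) after pintool compound addition, following a 10-cycle baseline. Cells were inducible force-coupled HEK293 TREx D1, plated overnight at 30 C and loaded with no-wash calcium dye.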
D1 antag: Antagonist of Human D 1 Dopamine Receptor: qHTS. D(1A) dopamine receptor (Homo sapiens), P21728. HEK293 TREx D1 cells, calcium flux, dopamine EC80; stronger effect = lower value. activity change, negative = inhibition, % at 10 µM. 360,000 tested, 3.2% active; in the data active = activity change below about -30%
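Kinetic fluorescence of a calcium dye serves as the read-out. D1-expressing Hek293 Trex cells, induced overnight at 30 C, are exposed to compound for 180 s before an EC80 dopamine addition, then read 180 s further.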
TRHR enhancer: qHTS for Small Molecule Agonists and Allosteric Enhancers of Human TRH Receptor: Primary Screen for Enhancers. TRHR cells, fluo-8 calcium fluorescence, EC20 TRH enhancement. enhancement, % at 2 µM. 360,000 tested, 0.66% active. AID 493056, 2011; in the data active = enhancement above about 30%
Target sequence (P34981 whole entry, looked up): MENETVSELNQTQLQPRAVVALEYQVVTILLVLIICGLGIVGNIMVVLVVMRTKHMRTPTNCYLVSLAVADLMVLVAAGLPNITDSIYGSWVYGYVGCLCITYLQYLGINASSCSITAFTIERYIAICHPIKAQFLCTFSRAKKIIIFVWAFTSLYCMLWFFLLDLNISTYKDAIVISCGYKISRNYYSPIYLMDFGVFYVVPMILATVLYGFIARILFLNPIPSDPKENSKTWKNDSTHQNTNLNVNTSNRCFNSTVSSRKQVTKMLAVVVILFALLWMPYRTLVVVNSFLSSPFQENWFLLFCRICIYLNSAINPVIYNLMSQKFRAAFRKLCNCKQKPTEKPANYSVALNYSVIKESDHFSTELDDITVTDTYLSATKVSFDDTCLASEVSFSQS
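Enhancer read-out: after compound pinning and an initial kinetic agonist-mode read, an EC20 of TRH (10 nM final) was injected and fluo-8 calcium signal (Ex 480/Em 530) followed at 1 s/cycle for 100 cycles in TRHR-expressing cells.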
TRHR agonist: qHTS for Small Molecule Agonists and Allosteric Enhancers of Human TRH Receptor: Primary Screen for Agonists. 360,000 tested, 0.18% active. TRHR cells, calcium flux fluo-8, FDSS agonist mode. activation, % at 2 µM. AID 493084, 2011. Thyrotropin-releasing hormone receptor (Homo sapiens), P34981
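In this calcium-flux screen, cells bearing human TRHR are dye-loaded with fluo-8, baselined for 10 cycles, then exposed to library compounds; positive kinetic calcium responses during the agonist phase mark hits, with TRH as control.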
Each line names hits and unclear results; the compound was inactive in the other large screens. Cut-off read from the data, not from the text of the source, unless noted: active = activation above about 30%; inactive = the rest.

Cc1ccc(C)c(N2CCN(C(=O)CCNS(=O)(=O)c3ccc4c(c3)oc(=O)n4C)CC2)c1	D1 antag -35.1
Cn1c(/C(C#N)=C/c2ccc(O)cc2)nc2ccccc21	none
N#Cc1cc(N)c(Nc2ccccc2)cc1C#N	D1 antag -41.1
Cc1ccc2occ(/C=N/NC(=O)c3ccc(Cl)cc3)c(=O)c2c1	none
COC(=O)c1c(C)[nH]c(C(=O)C(C)OC(=O)C2CC(=O)N(CCc3ccccc3)C2)c1C (stereo not given)	D1 antag -32.8
CCc1ccc(-c2cc(C(=O)N/N=C/c3c[nH]c4ccccc34)[nH]n2)cc1	TRHR enhancer 35.5
CCCCN(C)C(=O)CN1C(=O)c2cccnc2Oc2ccc(Cl)cc21	none
COc1ccccc1NC(=S)N(CCCN(C)C)Cc1cc2cc3c(cc2[nH]c1=O)OCO3	none
O=[N+]([O-])c1cc(S(=O)(=O)Nc2cccc(C(F)(F)F)c2)ccc1-n1nnc2ccccc21	none
COc1ccc(CNC(=O)CN(CCC(C)C)S(=O)(=O)c2ccc3c(c2)OCCO3)cc1	D1 antag -32
COC(=O)c1sccc1S(=O)(=O)N1CCN(c2ccc(C(C)=O)cc2)CC1	none
Cc1ccn2cc(-c3ccc(NC(=O)c4ccco4)cc3)nc2c1	D1 antag -33
CCOc1ccc(NC(=O)CC2C(=O)N(c3ccc(F)cc3)C(=O)N2Cc2ccc(OC)c(OC)c2)cc1 (stereo not given)	none
CN(Cc1ccccc1)C(=O)CN1C(=O)CSc2ccc(S(=O)(=O)N3CCOCC3)cc21	none
COc1ccc2c(c1)CC(C(=O)NCCCN1CCN(c3ccccc3F)CC1)CO2 (stereo not given)	none
Oc1ccc(CCNc2ncnc3ccc(Cl)cc23)cc1	D1 antag -40
CCOC(=O)c1[nH]c2c(c1Cc1ccccc1)C(=O)CC(c1ccccc1)C2 (stereo not given)	none
COc1cccc(N(CC(=O)Nc2cccc(C(C)=O)c2)S(C)(=O)=O)c1	none
COc1ccc(OC)c(NC(=O)CNC(=O)Cn2c(C)cc3ccccc3c2=O)c1	none
COc1ccc(C(=O)NCc2nnc(SCC(=O)NCCc3ccccc3)o2)cc1	TRHR enhancer 36
CC(C)c1ccc(C2NC(=O)NC3=C2CCc2ccccc23)cc1 (stereo not given)	none
CC(C)(C)S(=O)(=O)c1cnc(-c2ccc(Cl)cc2)nc1N	none
CCCNC(=O)Cn1nc(-c2ccc(C)cc2)c2cnc3ccc(CC)cc3c21	none
O=C(N/N=C/c1cc([N+](=O)[O-])ccc1O)c1cc(-c2ccccc2)nc2ccccc12	none
CCc1ccc(NC(=O)C2CCC(CNS(=O)(=O)c3cccs3)CC2)cc1 (stereo not given)	none
COc1ccc(Cl)c(N2CCN(CCCNC(=O)Nc3ccc(C)cc3)CC2)c1	D1 antag -60
c1ccc2c(Nc3nc(N4CCOCC4)c4ccccc4n3)cccc2c1	D1 antag -47.7
O=S(=O)(Cc1ccc(Cl)cc1)N1CCCC1	D1 antag -74
CCOc1ccc(CNc2ccc(N3CCOCC3)c(C(=O)O)c2)cc1	D1 antag -56
COC(=O)c1cccc(NC(=S)Nc2ccc(Cl)c(Cl)c2)c1	D1 antag -30.9
COc1cc(OC)c(NC(=O)CCn2cccn2)cc1Cl	none
Cc1ccc(C(NC(=O)c2cccc(S(=O)(=O)N3CCN(C)CC3)c2)c2ccccc2)cc1 (stereo not given)	D1 antag -66.5
O=C(NN=C1CCCCCC1)c1c[nH]c2ccccc12	D1 antag -46
Clc1ccc(CCNc2ncnc3nc[nH]c23)cc1	D1 antag -35
COCCn1c(-c2ccccc2)nc2ccccc21	none
O=C(Cn1cc(S(=O)(=O)Cc2ccccc2Cl)c2ccccc21)Nc1ccc(F)cc1F	none
Fc1ccc(-c2cc(-c3ccccc3)c3c(n2)-c2cc(F)ccc2OC3)cc1	none
O=C(CSc1ccc(F)cc1)Nc1ccc(N2CCOCC2)c(Cl)c1	none
O=C(Nc1cccc([N+](=O)[O-])c1)c1ccc2ccccc2c1O	D1 antag -33
COc1ccc(S(=O)(=O)N2CCN(Cc3cccc(Cl)c3)CC2)cc1	D1 antag -39
Cc1cc(Cl)nc(-n2nc(C)cc2C)n1	D1 antag -42
Cc1ccc(Cl)cc1NC(=O)C1CCN(S(=O)(=O)c2cccc3nonc23)CC1	none
O=C(Nc1ccc(OC(F)(F)F)cc1)Nc1cccc([N+](=O)[O-])c1	D1 agonist 30.2, D1 antag -46.9
N#C/C(=C/c1ccc(O)cc1)C(=O)NCc1ccc(Cl)cc1	D1 agonist 34
COc1ccccc1OCc1ccc(C(=O)Nc2ccc(Cl)cn2)o1	D1 antag -36
CC(C)(C)NC(=O)NC(=O)CSc1ncccn1	D1 antag -35
COc1ccc(NC(=O)c2c(NC(=O)C(F)(F)F)sc3c2CCCCC3)cc1	D1 agonist 59, D1 antag -36
O=S(=O)(c1ccc(SCc2ccccc2F)nc1)N1CCCC1	D1 antag -34 (no result: D1 potentiator)
COc1ccc(Nc2cc(C(=O)NCCCN3CCN(c4ccccc4F)CC3)c3ccccc3n2)c(OC)c1	D1 antag -42
O=C(NCc1nnnn1-c1ccc(F)cc1)C1CC(=O)N(c2ccc(F)cc2)C1 (stereo not given)	D1 antag -30
CCOc1ccc(C2N(c3ccc(Cl)cc3)C(=O)C3CCCN32)cc1OC (stereo not given)	D1 antag -42.4
COc1ccc(-c2ccc(=O)n(Cc3ccccc3)n2)cc1	none
O=C(NCCN1CCN(c2ccccc2Cl)CC1)Nc1ccccc1	none
O=C(CSc1ccccc1C(=O)NCc1ccccc1)NC1CCCCCCC1	D1 antag -84
Cc1c(C(=O)NCC2COc3ccccc3O2)oc2ccc(S(=O)(=O)N3CCOCC3)cc12 (stereo not given)	none
Cc1ccc2onc(CNC(=O)NCc3ccc(Cl)cc3)c2c1	none
Cc1ccc(S(=O)(=O)NCCc2nnc3ccc(SCC(=O)Nc4ccc(F)cc4F)nn23)cc1	none
Cc1ccc(NC(=O)c2sc3nc[nH]c(=O)c3c2C)cc1C	none
CC(=O)c1ccc(OCC(O)CN2CCOCC2)cc1 (stereo not given)	D1 antag -35
